NLRP3 yeast inh – NALP3 inflammasome inhibitors in reconstituted yeast, primary screen, luminescence, uHTS; inhibition, % at 10 µM; Yeast reconstituted NLRP3/ASC/caspase-1, beta-gal luminescence, 24 h; actives 0.39% (n = 330,000); AID 2825, 2010;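 active = inhibition of 50% or more; inactive = inhibition below 50%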;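 also: plate controls were induced DMSO wells for no effect and uninduced yeast grown without galactose for full effect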
TIM10 inh – growth inhibitors of isogenic TIM10 control yeast, primary screen, counter-screen for tim10-1 yeast inhibitor project, luminescence, uHTS; S. cerevisiae TIM10 strain growth, BacTiter-Glo luminescence, 24 h; inhibition, % at 10 µM; actives 1.4% (n = 330,000); AID 463195, 2010;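 active = inhibition of 40% or more at the single tested concentration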;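 also: wild-type TIM10 isogenic control strain grown at permissive 25 °C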
tim10-1 inh – growth inhibitors of tim10-1 mutant yeast, primary screen, luminescence, uHTS; S. cerevisiae tim10-1 ts strain growth, BacTiter-Glo, 24 h; inhibition, % at 20 µM; AID 463190, 2010; actives 2.2% (n = 330,000);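 active = inhibition of at least 40%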;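 also: mutant grown at 25 °C; 0% = DMSO wells with yeast and 100% = wells holding no yeast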
tim23-1 inh – growth inhibitors of tim23-1 mutant yeast, primary screen, luminescence, uHTS; S. cerevisiae tim23-1 growth, BacTiter-Glo luminescence, 24 h; inhibition, % at 20 µM; actives 1.3% (n = 330,000); AID 463212, 2010;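 active = growth inhibition of the mutant yeast at or above 50%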;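 also: temperature-sensitive mutant grown at 25 °C; plate controls were DMSO-treated mutant yeast for no effect and medium wells lacking yeast for full effect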
NALP1 inh – NALP1 inflammasome inhibitors in reconstituted yeast, colorimetric, S. cerevisiae, triplicate retest | S. cerevisiae NALP1/ASC/caspase-1 growth, X-gal OD620, 72 h | inhibition, % at 10 µM | actives 0.61% (n = 280,000) | AID 2071, 2009; in the data active = inhibition mostly above about 24%, no sharp cut-off; inactive = mostly below about 32%
tim10-1 confirm – growth inhibitors of tim10-1 mutant yeast, confirmation, single concentration, luminescence, S. cerevisiae. shares compounds with tim10-1 inh. S. cerevisiae tim10-1 ts strain growth, BacTiter-Glo, 24 h. inhibition, % at 20 µM. actives 56% (n = 7,400). AID 463213, 2010;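 active = inhibition of yeast growth at or above a set limit in either of two repeat tests at 20 µM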;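 also: tim10-1 mutant grown at permissive 25 °C to find synthetic lethal compounds; 0% = DMSO yeast wells and 100% = medium wells without yeast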
tim10 confirm – growth inhibitors of wild-type TIM10 yeast, confirmation, counter-screen for tim10-1 synthetic lethality project, single concentration, luminescence, S. cerevisiae; shares compounds with TIM10 inh; S. cerevisiae tim10 strain growth, BacTiter-Glo luminescence, 24 h; inhibition, % at 10 µM; actives 63% (n = 4,600);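 active = inhibition of yeast growth at or above a set limit in either of two replicates at 10 µM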;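 also: this counterscreen used the strain with wild-type TIM10; 0% = yeast with DMSO and 100% = medium wells lacking yeast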
tim23-1 conf – tim23-1 mutant yeast growth inhibitors, confirmation, luminescence, single concentration; shares compounds with tim23-1 inh; S. cerevisiae tim23-1 growth, BacTiter-Glo luminescence, 24 h; inhibition, % at 20 µM; actives 83% (n = 4,400);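 active = inhibition above about 39% in either of two replicate wells at 20 µM, limit read from the data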;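 also: temperature-sensitive tim23-1 mutant grown at 25 °C; 0% = DMSO wells with yeast and 100% = medium wells without yeast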
Starred values were filed as active, the others as inactive; · = no result given. Rows were chosen to be rich in hits. Some 4.1% of all compounds tested hit in one or more screens of this group.

SMILES | NLRP3 yeast inh | TIM10 inh | tim10-1 inh | tim23-1 inh | NALP1 inh | tim10-1 confirm | tim10 confirm | tim23-1 conf
N#C/C(=C\c1ccccn1)c1nc2ccccc2s1 | 26.3 | 77.9* | 82.6* | 64.9* | 5.7 | 87.1* | 82.0* | 33.9
CCNC(=S)NNC(=O)c1cc(-c2cccc(C)c2)nc2ccccc12 | 2.1 | 54.9* | 82.2* | 73.5* | -12.2 | 79.0* | 40.8* | 71.5*
N/C(=N\OC(=O)/C=C/c1ccccc1)c1ccccc1 | 3.3 | 45.0* | 42.8* | 76.6* | -3.2 | 52.7* | 63.0* | 73.0*
Cc1ccc2c(c1)C(=O)C(=O)N2CC1COc2ccccc2O1 (stereo unspecified) | 17.9 | 18.4 | 41.0* | 65.5* | 17.0 | 30.2 | · | 77.6*
NCC1CC2c3ccccc3C1c1ccccc12 (stereo unspecified) | 14.7 | 7.0 | -15.8 | 18.6 | 7.2 | · | · | ·
Cc1cc(NS(=O)(=O)c2ccc(NC(=O)c3ccccc3F)cc2)no1 | 9.0 | 1.9 | 5.2 | 4.5 | · | · | · | ·
Cc1cccc(C)c1NC(=O)c1cccc2c1C(=O)N(C1CCCCC1)C2 | 16.4 | 18.4 | 56.0* | 54.8* | 18.8 | 10.8 | · | 37.6
Cc1ccc(C)c2c1[nH]c1ccc([N+](=O)[O-])cc12 | 12.4 | 39.1 | 49.9* | 68.2* | 13.4 | 30.7* | · | 50.6*
N#Cc1ccc(NCC(=O)Nc2ccc(S(=O)(=O)N3CCCCC3)cc2)cc1 | 8.2 | 5.8 | 0.8 | -4.1 | · | · | · | ·
CC(C)(C)c1ccc(C(=O)O/N=C(\N)c2ccccc2)cc1 | 40.0 | 82.5* | 57.2* | 83.5* | 24.4 | 45.0* | 91.8* | 78.5*
CCOC(=O)C1CCN(c2cc3c(cc2NC(=O)c2ccccc2F)n(C)c(=O)n3C)CC1 | -2.1 | -12.1 | 9.0 | 14.8 | 16.8 | · | · | ·
CC(=O)Nc1ccc(NC(=O)Cn2c(=O)n(-c3ccc(C)cc3)c(=O)c3oc4ccccc4c32)cc1 | 17.7 | -5.3 | 3.6 | 11.2 | -8.3 | · | · | ·
O=C(Nc1nc(-c2ccccc2)cs1)c1ccc(Br)o1 | -40.3 | 41.2* | 41.1* | 49.7 | 11.1 | 47.7* | 50.3* | ·
CCc1ccc(/C=C(\C)C(=O)c2c(C)cc(C)[nH]c2=O)cc1 | 5.9 | 2.4 | 19.7 | 12.6 | 24.5 | · | · | ·
Cc1ccc(CSc2nc3ccccc3cc2C=O)cc1 | 12.6 | 25.1 | 47.6* | 69.2* | 13.0 | 47.1* | · | 56.8*
CC1CCC2C(C1)OS(=O)(=O)NC2(C)C (stereo unspecified) | 21.9 | 5.7 | -0.3 | 25.2 | 15.8 | · | · | ·
COc1cnc(-c2ccccn2)nc1Sc1cccc(Cl)c1 | 33.1 | 30.6 | 43.7* | 63.1* | -10.8 | 28.2 | · | 55.0*
O=[N+]([O-])c1cccc(-c2csc(Nc3ccccc3)n2)c1 | 0.0 | 64.3* | 50.4* | 85.6* | 0.0 | 59.0* | 65.5* | 67.2*
O=C(c1ccccc1)N1CCCC(c2ccc(Cl)cc2)=N1 | 18.3 | 25.6 | 34.7 | 41.1 | 7.8 | · | · | ·
Cc1c(/C=C/C(=O)c2ccccc2)cnn1C | 3.3 | 20.8 | 33.0 | 33.0 | 7.3 | · | · | ·
C/C(CC1CC(C)OC1=O)=N\NC(N)=S (stereo unspecified) | -2.3 | 7.7 | 2.8 | -0.7 | 11.0 | · | · | ·
CCC(C)Sc1ccc(-c2nc3cnccn3c2NC2CCCCC2)cc1 (stereo unspecified) | 21.4 | 16.2 | 22.3 | 24.8 | · | · | · | ·
COc1ccc(O)c(-c2cc(-c3cccs3)[nH]n2)c1 | 32.0 | 36.8 | 42.8* | 64.0* | 19.5 | 16.1 | · | 69.2*
COC(=O)c1ccc(COc2ccccc2/C=C(\C#N)C(=O)Nc2ccc(C)cc2C)cc1 | 17.8 | 12.2 | 19.3 | 4.1 | 17.9 | · | · | ·
CCCCn1c(N)c(N(CCOC)C(=O)c2sc3cc(F)ccc3c2Cl)c(=O)[nH]c1=O | 4.4 | 2.4 | 8.1 | 5.4 | · | · | · | ·

High-throughput results from PubChem.
